According to PubChem BioAssay (NCATS):
Inconclusive results are not listed. Activity calls are given as the source filed them. Unless noted, calls follow the shape of the dose curve; as a rule, active = well fitted curve in the direction sought with a large enough effect; inconclusive = small, poorly fitted or top-dose-only effect, or another doubt; inactive = no such curve, though single readings can be large; an effect the other way counts as inactive or inconclusive.

Tests used:
[1] = target: Lysosomal acid glucosylceramidase (Homo sapiens) (UniProt P04062); assay: Glucocerebrosidase-p2 (AID 348; in the data active = potency below about 10 µM; also: potency is read from the fitted curve at half-maximal effect); conditions: purified GBA, blue fluorogenic substrate, 40 min
Procedure, shortened: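 Compounds titrated from 0.6 nM upwards against 0.2 nM enzyme in pH 5.9 citric acid/KH2PO4, taurocholate, tween-20; blue fluorogenic substrate 80 uM, 40 min room temperature, stopped and read Ex 365/Em 440 for AC50.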

[2] = AP1 Signaling Pathway (AID 357; active = well fitted curve in either direction with a large enough effect, not every such curve was filed as active;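 also: ME-180 reporter cells stimulated with EGF at its EC50 level; % is scaled to controls: 0 for no effect and ±100 for the full control effect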)
Procedure, shortened: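 Cells are seeded overnight, exposed to compound titrations and an EC50 level of EGF for 5 hours at 37 °C, then loaded with CCF4 dye for 2.5 hours. Beta-lactamase activity under the AP-1 element is read as a blue/green ratio.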

[3] = target: Cytochrome P450 1A2 (Homo sapiens) (UniProt P05177); assay: p450-cyp1a2 (AID 410; calls by dose curve;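 also: -100% = full effect of reference inhibitor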)
Procedure, shortened: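 Inhibition was calculated relative to 57 uM furafylline (full inhibition). The reaction used human CYP1A2 at 20nM with Luciferin-ME at its Km, 100uM, driven by an NADPH-regenerating system for 60 min at room temperature.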

[4] = NFAT Signaling Pathway (AID 444; active = well fitted curve in either direction with a large enough effect, not every such curve was filed as active;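 also: carbachol stimulus at about its EC50 of 1 µM final; % is scaled to controls: 0 for no effect and ±100 for the full control effect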); conditions: Jurkat NFAT-bla M1, carbachol, beta-lactamase ratio, 5 h; at 17.2 µM (top of the series) unless noted
Procedure, shortened: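 Jurkat cells carrying an NFAT-driven β-lactamase reporter and co-transfected muscarinic M1 receptor were treated with compound plus carbachol (1 uM final, an EC50 level) for 5 h at 37 °C. CCF4 loading followed for 1 h at RT; 460/530 nm ratio gave %activity.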

[5] = Stat Signaling Pathway (AID 446; active = well fitted curve in either direction with a large enough effect, not every such curve was filed as active;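 also: ME-180 cervical cancer cells given 40 pM IL-6 alongside compound; SIE-controlled beta-lactamase reporter measured as 460/530 nm FRET emission ratio; % is scaled to controls: 0 for no effect and ±100 for the full control effect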)
Procedure, shortened: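 ME-180 SIE-bla cells; overnight plating; cpd + IL-6 40 pM, 5 h, 37 C; LiveBLAzer 2.5 h RT; 460/530 nm emission ratio. Normalized to 300 pM IL-6 and 125 nM JAK inhibitor controls.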

[6] = target: Glucocorticoid receptor (Homo sapiens) (UniProt P04150); assay: GR-EFC Redistribution (AID 451; calls by dose curve; also: potency is read from the fitted curve at half-maximal effect); conditions: CHO-K1 GR-EFC translocation, beta-gal luminescence, 2 h
Procedure, shortened: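 CHO-K1 cells stably expressing nuclear-localized β-gal enzyme acceptor and GR fused C-terminally to the enzyme donor fragment; ligand-driven nuclear translocation restores β-gal by complementation. Compounds titrated up to 46 uM final, 2 h at 37 °C; luminescence read.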

[7] = target: Mitogen-activated protein kinase 10 (Mus musculus) (UniProt Q61831); assay: JNK3 AlphaScreen Assay (AID 530; active = well fitted curve in either direction with a large enough effect, not every such curve was filed as active;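 also: kinase came from lysate of stimulated human HepG2 cells; signal reports phosphorylation of biotinylated GST-cJun 1-79 at Ser73 with 10 µM ATP; % is scaled to controls: 0 for no effect and ±100 for the full control effect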)
Procedure, shortened: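 JNK3 came from HepG2 lysates pre-activated with IL-1beta and TNF-alpha and phosphorylated biotinylated GST-cJun (1-79) at 10 uM ATP, pH 7.6, room temperature. Compounds were titrated. AlphaScreen signal used anti-phospho-cJun (Ser73) antibody.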

[8] = target: 3',5'-cyclic-AMP phosphodiesterase 4B (Homo sapiens) (UniProt Q07343); assay: qHTS Assay for Inhibitors of PDE-IV (AID 607; active = well fitted activation curve with a large enough effect in the main read-out, with a control signal flat, not every such curve was filed as active; also: % of control where 0% means no effect)
Procedure, shortened: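 ACTOne HEK293 cells carry a modified cAMP-gated CNG channel and express endogenous PDE4; plated 1000 cells/well, compounds up to 22.9 uM final. Membrane-potential dye fluorescence (ex 535/em 590) was read; parental cells received 10 uM forskolin + 100 uM RO 20-1724.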

[9] = target: ATP-dependent 6-phosphofructokinase (Trypanosoma brucei brucei) (UniProt O15648); assay: qHTS Assay to Find Inhibitors of T. brucei phosphofructokinase: hit validation (AID 492961)
Procedure, shortened: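 Reaction: 0.1 M triethanolamine pH 8.0, 5 mM MgCl2, F6P 0.5 mM, ATP 0.1 mM, PFK 1.25 nM, 45 min RT. Read-out: ADP-Glo luminescence. Analysis: concentration-response fits, classed by r2 and efficacy.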

[10] = target: Ubiquitin carboxyl-terminal hydrolase 1 (Homo sapiens) (UniProt O94782); assay: Inhibitors of USP1/UAF1: Pilot qHTS (AID 504865);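 also: rhodamine fluorescence freed from ubiquitin-rhodamine substrate followed over time; top concentration of the series differs between compounds; % is scaled to controls: 0 for no effect and ±100 for the full control effect; nearly all actives have a fitted effect of over 35% in size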
Procedure, shortened: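 USP1/UAF1 complex (1nM) preincubated with compound 15 min at room temperature, then Ub-Rho substrate (150nM final) added. Fluorescence read kinetically at 480/540 nm, 6 reads every 60 seconds. Buffer: 50mM HEPES pH 7.8, 0.5mM EDTA, 0.1 mg/ml BSA, 1mM TCEP, 0.01% Tween-20.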

[11] = target: Luciferin 4-monooxygenase (Photinus pyralis) (UniProt P08659); assay: Biochemical firefly luciferase enzyme assay for NPC (AID 624030);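 also: purified P. pyralis luciferase at 10 nM with luciferin and ATP substrate; 0% = DMSO and -100% = full luciferase inhibition by PTC124 control; nearly all actives have a fitted effect of over 70% in size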
Procedure, shortened: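 Counter-screen for direct inhibition of the luciferase enzyme by approved-drug library compounds, run at 10 nM enzyme in 50 mM Tris acetate (final). Luminescence was read within 5 min of enzyme-buffer addition and normalized to PTC124 versus DMSO (0%).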

[12] = S16 Schwann cell viability assay (CellTiter-Glo assay) (AID 624031);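 also: native untransfected S16 rat Schwann cells; cellular ATP luminescence as a viability measure; plate controls were DMSO-treated cells for no effect and cell-free wells for full effect; nearly all actives have a fitted effect of over 70% in size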
Procedure, shortened: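 Following overnight culture in 10% FBS DMEM, parental S16 rat Schwann cells are dosed for 24 h at 37 °C. Viability is read as CellTiter-Glo luminescence and expressed as % activity relative to DMSO (0%) and no-cell wells.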

[13] = S16 Schwann cell PMP22 intronic element firefly luciferase assay (AID 624032);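 also: plate controls were DMSO for no effect and PTC124 positive control mean for full effect; nearly all actives have a fitted effect of over 30% in size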
Procedure, shortened: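 Rat S16 Schwann cells stably carrying a PMP22 intronic element-driven Fluc reporter were seeded overnight, then exposed to compounds for 24 h at 37 °C. Luminescence was normalized to PTC124 (positive control) and DMSO (0% activity).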

[14] = qHTS profiling for inhibitors of Plasmodium falciparum proliferation (AID 504749);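 also: 0% = DMSO vehicle and full inhibition = artemisinin control; nearly all actives have a fitted effect of over 60% in size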; conditions: P. falciparum in erythrocytes, SYBR Green DNA, 72 h, at 28.7 µM (top of the series)
Procedure, shortened: (§1)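 P. falciparum-infected erythrocytes (0.3% parasitemia, 2.5% hematocrit final) were exposed to compounds for 72 h at 37 C in 5% CO2, then lysed with SYBR Green buffer overnight at room temperature; parasite DNA fluorescence was normalized to artemisinin and DMSO controls.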

3D7 = assay: as above; conditions: P. falciparum in erythrocytes, SYBR Green DNA, 72 h; series mostly up to 12.8 µM
Procedure, shortened: as §1

7G8 = assay: as above; conditions: P. falciparum in erythrocytes, SYBR Green DNA, 72 h; series mostly up to 12.8 µM
Procedure, shortened: as §1

AA1029 = assay: as above; conditions: P. falciparum in erythrocytes, SYBR Green DNA, 72 h; series mostly up to 12.8 µM
Procedure, shortened: as §1

AS120 = assay: as above; conditions: P. falciparum in erythrocytes, SYBR Green DNA, 72 h; series mostly up to 12.8 µM
Procedure, shortened: as §1

ATS189 = assay: as above; conditions: P. falciparum in erythrocytes, SYBR Green DNA, 72 h; series mostly up to 12.8 µM
Procedure, shortened: as §1

ATS95 = assay: as above; conditions: P. falciparum in erythrocytes, SYBR Green DNA, 72 h; series mostly up to 12.8 µM
Procedure, shortened: as §1

C2A = assay: as above; conditions: P. falciparum in erythrocytes, SYBR Green DNA, 72 h; series mostly up to 12.8 µM
Procedure, shortened: as §1

CP185 = assay: as above; conditions: P. falciparum in erythrocytes, SYBR Green DNA, 72 h; series mostly up to 12.8 µM
Procedure, shortened: as §1

CP191 = assay: as above; conditions: P. falciparum in erythrocytes, SYBR Green DNA, 72 h; series mostly up to 12.8 µM
Procedure, shortened: as §1

CP192 = assay: as above; conditions: P. falciparum in erythrocytes, SYBR Green DNA, 72 h; series mostly up to 12.8 µM
Procedure, shortened: as §1

CP194 = assay: as above; conditions: P. falciparum in erythrocytes, SYBR Green DNA, 72 h; series mostly up to 12.8 µM
Procedure, shortened: as §1

CP201 = assay: as above; conditions: P. falciparum in erythrocytes, SYBR Green DNA, 72 h; series mostly up to 12.8 µM
Procedure, shortened: as §1

CP203 = assay: as above; conditions: P. falciparum in erythrocytes, SYBR Green DNA, 72 h; series mostly up to 12.8 µM
Procedure, shortened: as §1

CP211 = assay: as above; conditions: P. falciparum in erythrocytes, SYBR Green DNA, 72 h; series mostly up to 12.8 µM
Procedure, shortened: as §1

CP215 = assay: as above; conditions: P. falciparum in erythrocytes, SYBR Green DNA, 72 h; series mostly up to 12.8 µM
Procedure, shortened: as §1

CP217 = assay: as above; conditions: P. falciparum in erythrocytes, SYBR Green DNA, 72 h; series mostly up to 12.8 µM
Procedure, shortened: as §1

CP237 = assay: as above; conditions: P. falciparum in erythrocytes, SYBR Green DNA, 72 h; series mostly up to 12.8 µM
Procedure, shortened: as §1

CP238 = assay: as above; conditions: P. falciparum in erythrocytes, SYBR Green DNA, 72 h; series mostly up to 12.8 µM
Procedure, shortened: as §1

CP247 = assay: as above; conditions: P. falciparum in erythrocytes, SYBR Green DNA, 72 h; series mostly up to 12.8 µM
Procedure, shortened: as §1

CP250 = assay: as above; conditions: P. falciparum in erythrocytes, SYBR Green DNA, 72 h; series mostly up to 12.8 µM
Procedure, shortened: as §1

CP252 = assay: as above; conditions: P. falciparum in erythrocytes, SYBR Green DNA, 72 h; series mostly up to 12.8 µM
Procedure, shortened: as §1

Sequence of Lysosomal acid glucosylceramidase (Homo sapiens) (P04062 whole entry, looked up): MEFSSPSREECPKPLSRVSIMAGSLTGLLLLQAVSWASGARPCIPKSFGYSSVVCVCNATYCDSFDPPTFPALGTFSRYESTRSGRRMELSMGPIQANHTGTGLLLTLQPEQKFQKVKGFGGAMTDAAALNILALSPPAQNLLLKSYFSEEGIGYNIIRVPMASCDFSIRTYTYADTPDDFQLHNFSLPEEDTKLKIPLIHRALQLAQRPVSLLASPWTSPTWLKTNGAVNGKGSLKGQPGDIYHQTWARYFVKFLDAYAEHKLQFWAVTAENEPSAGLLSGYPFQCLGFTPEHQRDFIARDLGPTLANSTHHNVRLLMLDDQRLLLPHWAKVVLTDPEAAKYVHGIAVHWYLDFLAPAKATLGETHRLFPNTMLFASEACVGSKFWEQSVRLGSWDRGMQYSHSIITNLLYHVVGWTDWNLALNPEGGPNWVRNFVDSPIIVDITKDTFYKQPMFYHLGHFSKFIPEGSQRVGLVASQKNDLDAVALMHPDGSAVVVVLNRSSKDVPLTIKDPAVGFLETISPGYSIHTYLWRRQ
Sequence of Luciferin 4-monooxygenase (Photinus pyralis) (P08659 whole entry, looked up): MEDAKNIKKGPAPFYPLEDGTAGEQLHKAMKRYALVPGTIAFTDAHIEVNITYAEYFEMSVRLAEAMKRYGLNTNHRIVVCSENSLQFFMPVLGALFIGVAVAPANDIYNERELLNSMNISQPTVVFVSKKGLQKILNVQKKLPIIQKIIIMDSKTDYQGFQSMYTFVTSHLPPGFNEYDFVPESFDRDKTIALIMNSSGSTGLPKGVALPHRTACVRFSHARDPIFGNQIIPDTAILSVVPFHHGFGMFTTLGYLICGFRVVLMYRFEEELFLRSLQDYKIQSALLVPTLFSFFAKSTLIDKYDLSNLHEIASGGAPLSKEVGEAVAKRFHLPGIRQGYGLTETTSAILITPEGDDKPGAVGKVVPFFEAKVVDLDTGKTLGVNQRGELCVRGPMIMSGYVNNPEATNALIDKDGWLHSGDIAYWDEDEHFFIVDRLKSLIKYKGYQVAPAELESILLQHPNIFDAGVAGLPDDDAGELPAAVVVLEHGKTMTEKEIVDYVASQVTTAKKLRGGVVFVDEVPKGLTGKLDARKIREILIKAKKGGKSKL
Sequence of 3',5'-cyclic-AMP phosphodiesterase 4B (Homo sapiens) (Q07343 whole entry, looked up): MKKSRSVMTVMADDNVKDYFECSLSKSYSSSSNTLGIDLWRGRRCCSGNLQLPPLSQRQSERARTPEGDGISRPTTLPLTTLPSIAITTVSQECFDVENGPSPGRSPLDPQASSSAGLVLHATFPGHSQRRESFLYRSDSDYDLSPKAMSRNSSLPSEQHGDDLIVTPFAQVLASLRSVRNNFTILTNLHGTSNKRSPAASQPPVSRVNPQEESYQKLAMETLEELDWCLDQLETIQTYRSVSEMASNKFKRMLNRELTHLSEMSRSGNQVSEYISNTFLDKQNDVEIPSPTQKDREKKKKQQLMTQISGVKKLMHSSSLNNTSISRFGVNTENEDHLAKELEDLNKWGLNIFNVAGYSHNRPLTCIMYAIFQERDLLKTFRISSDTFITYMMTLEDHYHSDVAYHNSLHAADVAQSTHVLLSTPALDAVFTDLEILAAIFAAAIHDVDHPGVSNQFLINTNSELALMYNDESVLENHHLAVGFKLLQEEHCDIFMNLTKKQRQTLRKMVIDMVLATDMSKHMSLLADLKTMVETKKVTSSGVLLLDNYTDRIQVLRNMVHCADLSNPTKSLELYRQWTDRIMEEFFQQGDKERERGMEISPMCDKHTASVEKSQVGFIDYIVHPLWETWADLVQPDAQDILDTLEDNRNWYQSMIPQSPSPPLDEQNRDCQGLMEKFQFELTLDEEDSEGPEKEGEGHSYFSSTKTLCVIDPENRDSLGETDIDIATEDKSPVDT
Sequence of Glucocorticoid receptor (Homo sapiens) (P04150 whole entry, looked up, the tested form may be a part): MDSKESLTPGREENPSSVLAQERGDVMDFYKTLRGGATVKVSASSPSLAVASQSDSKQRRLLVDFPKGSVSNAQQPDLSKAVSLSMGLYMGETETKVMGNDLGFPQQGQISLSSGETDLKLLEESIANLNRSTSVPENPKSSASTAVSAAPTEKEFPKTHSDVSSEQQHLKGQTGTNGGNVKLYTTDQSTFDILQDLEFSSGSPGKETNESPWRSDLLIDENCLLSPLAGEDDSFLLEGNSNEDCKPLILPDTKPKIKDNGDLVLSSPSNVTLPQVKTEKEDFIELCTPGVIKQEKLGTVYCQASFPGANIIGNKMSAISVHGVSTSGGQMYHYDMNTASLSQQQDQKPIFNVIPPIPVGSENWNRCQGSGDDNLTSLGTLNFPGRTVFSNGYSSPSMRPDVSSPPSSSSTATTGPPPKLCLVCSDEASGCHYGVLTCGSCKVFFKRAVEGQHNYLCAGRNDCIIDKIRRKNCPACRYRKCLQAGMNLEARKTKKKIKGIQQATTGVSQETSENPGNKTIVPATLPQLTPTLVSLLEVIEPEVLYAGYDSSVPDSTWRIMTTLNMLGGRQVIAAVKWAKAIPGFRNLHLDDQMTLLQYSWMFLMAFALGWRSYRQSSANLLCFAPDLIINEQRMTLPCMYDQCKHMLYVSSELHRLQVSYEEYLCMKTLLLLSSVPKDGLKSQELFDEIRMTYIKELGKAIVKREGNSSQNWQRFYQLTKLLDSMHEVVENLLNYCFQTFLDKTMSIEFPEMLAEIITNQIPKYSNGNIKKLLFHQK
Sequence of ATP-dependent 6-phosphofructokinase (Trypanosoma brucei brucei) (O15648 whole entry, looked up): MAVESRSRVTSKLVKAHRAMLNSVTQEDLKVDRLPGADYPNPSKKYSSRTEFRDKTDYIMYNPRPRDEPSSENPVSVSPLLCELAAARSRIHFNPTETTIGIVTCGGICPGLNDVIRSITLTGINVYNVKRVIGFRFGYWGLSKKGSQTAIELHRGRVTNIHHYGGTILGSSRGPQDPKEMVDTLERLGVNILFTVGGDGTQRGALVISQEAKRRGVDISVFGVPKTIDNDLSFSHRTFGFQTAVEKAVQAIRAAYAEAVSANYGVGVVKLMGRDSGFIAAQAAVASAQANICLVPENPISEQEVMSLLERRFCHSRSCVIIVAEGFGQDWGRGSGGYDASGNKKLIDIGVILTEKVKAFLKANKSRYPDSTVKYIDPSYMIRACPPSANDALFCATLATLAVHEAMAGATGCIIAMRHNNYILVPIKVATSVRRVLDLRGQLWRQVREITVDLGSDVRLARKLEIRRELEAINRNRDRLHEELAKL
Sequence of Cytochrome P450 1A2 (Homo sapiens) (P05177 whole entry, looked up): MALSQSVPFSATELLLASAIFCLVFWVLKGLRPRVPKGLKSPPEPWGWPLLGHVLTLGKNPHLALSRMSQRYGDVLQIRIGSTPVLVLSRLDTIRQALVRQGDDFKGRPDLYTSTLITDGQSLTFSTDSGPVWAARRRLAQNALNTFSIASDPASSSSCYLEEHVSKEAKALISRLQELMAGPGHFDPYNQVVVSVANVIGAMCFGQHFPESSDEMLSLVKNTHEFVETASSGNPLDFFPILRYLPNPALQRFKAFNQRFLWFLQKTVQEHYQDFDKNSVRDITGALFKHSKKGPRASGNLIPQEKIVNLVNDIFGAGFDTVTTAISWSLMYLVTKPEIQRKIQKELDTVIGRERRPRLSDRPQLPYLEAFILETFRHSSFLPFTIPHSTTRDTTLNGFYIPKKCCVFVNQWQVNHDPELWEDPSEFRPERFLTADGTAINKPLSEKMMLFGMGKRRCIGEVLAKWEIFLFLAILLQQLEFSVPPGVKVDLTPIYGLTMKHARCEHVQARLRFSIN
Sequence of Ubiquitin carboxyl-terminal hydrolase 1 (Homo sapiens) (O94782 whole entry, looked up): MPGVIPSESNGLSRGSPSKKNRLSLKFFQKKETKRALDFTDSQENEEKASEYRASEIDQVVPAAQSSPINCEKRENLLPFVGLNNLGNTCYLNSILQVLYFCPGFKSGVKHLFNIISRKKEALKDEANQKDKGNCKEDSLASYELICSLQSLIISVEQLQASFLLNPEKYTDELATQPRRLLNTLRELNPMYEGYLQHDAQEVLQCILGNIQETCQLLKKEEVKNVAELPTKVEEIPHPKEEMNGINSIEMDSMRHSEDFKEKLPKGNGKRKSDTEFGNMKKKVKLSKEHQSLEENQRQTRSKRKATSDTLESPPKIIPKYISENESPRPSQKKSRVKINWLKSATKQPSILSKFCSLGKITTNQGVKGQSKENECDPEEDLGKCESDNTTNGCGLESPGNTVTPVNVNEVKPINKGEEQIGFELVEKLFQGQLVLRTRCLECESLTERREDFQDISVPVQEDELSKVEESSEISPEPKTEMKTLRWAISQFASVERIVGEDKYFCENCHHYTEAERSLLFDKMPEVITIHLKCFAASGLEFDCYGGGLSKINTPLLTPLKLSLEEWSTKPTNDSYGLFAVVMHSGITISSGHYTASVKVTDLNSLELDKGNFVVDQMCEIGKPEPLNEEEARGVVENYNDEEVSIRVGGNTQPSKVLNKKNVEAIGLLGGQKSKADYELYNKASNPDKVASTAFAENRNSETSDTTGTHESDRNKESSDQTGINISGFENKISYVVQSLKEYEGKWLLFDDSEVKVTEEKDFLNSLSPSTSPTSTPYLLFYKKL

O=C(O)[C@@H]1CCCN1
inactive: Potency [1] > 11.4 µM | outcome [2] | Potency [3] | activity change, negative = inhibition [4] -2.98% [at 7.69 µM] | outcome [5] | Potency [6] > 9.22 µM | Potency [7] | outcome [8] | outcome [9] | Potency [10] | Potency [11] | outcome [12] | Potency [13] | activity, negative = inhibition ([14]; parasite line A) 3.04% | activity, negative = inhibition ([14]; parasite line B) -1.27% | Potency (3D7) | Potency (7G8) | Potency (AA1029) | Potency (AS120) | Potency (ATS189) | Potency (ATS95) | Potency (C2A) | Potency (CP185) | Potency (CP191) | Potency (CP192) | Potency (CP194) | Potency (CP201) | Potency (CP203) | Potency (CP211) | Potency (CP215) | Potency (CP217) | Potency (CP237) | Potency (CP238) | Potency (CP247) | Potency (CP250) | Potency (CP252)
